For 3 compounds, AC50 and outcome results are on record in PubChem BioAssay (EPA / NIEHS).

Each structure is given as a SMILES string. Inconclusive results are not listed. Activity calls are given as the source filed them. The calls were made as follows, unless noted: active = hit-call score of the fitted dose curve at least 0.9, where 1 is the maximum; inactive = score below 0.9.

Read-out in assay [1]: Monocyte Chemoattractant Protein-1 (MCP1), CCL2 (gene 6347)
The experiment in a line: BSK_LPS_MCP1: BioMAP Diversity Plus: LPS Assay for Monocyte Chemoattractant Protein-1 (MCP1) Biomarker Activity (AID 2283081).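 As to AC50: secreted MCP-1 protein quantified by ELISA in culture supernatant.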 The following applies: primary human HUVEC with PBMC; actives raise or lower the signal. A digest of the protocol: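 HUVEC plus PBMC co-culture (human primary cells, LPS system) exposed to test chemical for 24 h; MCP-1 measured by ELISA. Bidirectional curve fitting against DMSO baseline; parallel SRB total-protein staining flags overt cytotoxicity.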

The nature of assay [2]: BSK_LPS_PGE2: BioMAP Diversity Plus: LPS Assay for Prostaglandin E2 (PGE2) Biomarker Activity (AID 2283082). Conditions: primary human HUVEC with PBMC; actives raise or lower the signal. A digest of the protocol: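 Endpoint derived from bidirectional curve fitting versus DMSO of ELISA-measured PGE2 in LPS-stimulated human primary vascular co-culture (HUVEC with PBMC) harvested at 24 h.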

Read-out in assay [3]: Macrophage colony-stimulating factor (MCSF), CSF1 (gene 1435)
The experiment in a line: BSK_LPS_MCSF: BioMAP Diversity Plus: LPS Assay for Macrophage colony-stimulating factor (MCSF) Biomarker Activity (AID 2283083). The following applies: primary human HUVEC with PBMC; actives raise or lower the signal. A digest of the protocol:
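Human umbilical vein endothelial cells co-cultured with peripheral blood mononuclear cells were exposed to compound for 24 h. M-CSF levels were measured by ELISA, and bidirectional curve fitting used DMSO as the negative control and baseline.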

Read-out in assay [4]: Tissue Factor, F3 (gene 2152)
The experiment in a line: BSK_LPS_TissueFactor: BioMAP Diversity Plus: LPS Assay for Tissue Factor Biomarker Activity (AID 2283084). The following applies: primary human HUVEC with PBMC; actives raise or lower the signal. A digest of the protocol: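 Human umbilical vein endothelial cells co-cultured with peripheral blood mononuclear cells were dosed and stimulated with LPS. Cell-surface CD142 was quantified by ELISA at 24 h. Activity was fitted bidirectionally against DMSO baseline.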

Read-out in assay [5]: Tumor necrosis factor (Homo sapiens) (UniProt P01375)
The experiment in a line: BSK_LPS_TNFa: BioMAP Diversity Plus: LPS Assay for Tumour Necrosis Factor alpha (TNFa) Biomarker Activity (AID 2283085). Conditions: primary human HUVEC with PBMC; actives raise or lower the signal. A digest of the protocol:
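Primary human vascular co-culture of HUVEC and PBMC; TNFa ELISA 24 h after treatment, analysed as increase or decrease relative to DMSO control.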

Read-out in assay [6]: Vascular cell adhesion molecule 1 (VCAM1), VCAM1 (gene 7412)
As to the kind of experiment: BSK_LPS_VCAM1: BioMAP Diversity Plus: LPS Assay for Vascular cell adhesion molecule 1 (VCAM1) Biomarker Activity (AID 2283086). The following applies: primary human HUVEC with PBMC; actives raise or lower the signal. A digest of the protocol:
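Primary human vascular co-culture (umbilical vein endothelium plus PBMC) stimulated with LPS received chemical; 24 h later VCAM-1 was read by ELISA. Overt cytotoxicity was assessed by sulforhodamine B staining of parallel cultures at the same time point.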

Read-out in a further assay: CD38, CD38 (gene 952)
The experiment in a line: BSK_SAg_CD38: BioMAP Diversity Plus: SAg Assay for CD38 Biomarker Activity (AID 2283087). Conditions: primary human HUVEC with PBMC; actives raise or lower the signal. A digest of the protocol: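 Fluorescence ELISA of cell-surface CD38 served as the read-out, with either increase or decrease fitted against DMSO controls. Cells were a human umbilical vein endothelium plus PBMC co-culture under SEB/TSST-1 stimulation, measured 24 h after dosing.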

Read-out in a further assay: CD40, CD40 (gene 958)
As to the kind of experiment: BSK_SAg_CD40: BioMAP Diversity Plus: SAg Assay for CD40 Biomarker Activity (AID 2283088). The following applies: primary human HUVEC with PBMC; actives raise or lower the signal. A digest of the protocol: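 Human umbilical vein endothelial cells co-cultured with PBMC; CD40 levels measured by ELISA with fluorescence read-out 24 h after chemical dosing. Gain or loss of signal fitted bidirectionally against DMSO baseline.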

Read-out in another assay: CD69, CD69 (gene 969)
As to the kind of experiment: BSK_SAg_CD69: BioMAP Diversity Plus: SAg Assay for CD69 Biomarker Activity (AID 2283089).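 As to AC50: cell surface CD69 protein quantified by ELISA with fluorescence detection.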 The following applies: primary human HUVEC with PBMC; actives raise or lower the signal. A digest of the protocol: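 Values derive from bidirectional fitting relative to DMSO vehicle. Cells: umbilical vein endothelium plus peripheral blood mononuclear cells, treated 24 h before fluorescent ELISA for CD69.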

Read-out in assay [7]: Monocyte Chemoattractant Protein-1 (MCP1), CCL2 (gene 6347)
The experiment in a line: BSK_SAg_MCP1: BioMAP Diversity Plus: SAg Assay for Monocyte Chemoattractant Protein-1 (MCP1) Biomarker Activity (AID 2283090). The following applies: primary human HUVEC with PBMC; actives raise or lower the signal. A digest of the protocol: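 MCP-1 levels in the endothelial–PBMC SAg co-culture were quantified by ELISA at 24 h post-dosing; both increases and decreases versus DMSO scored. Cytotoxicity monitored by SRB total protein in parallel cultures.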

Read-out in assay [8]: E-selectin (Homo sapiens) (UniProt P16581)
The experiment in a line: BSK_SAg_Eselectin: BioMAP Diversity Plus: SAg Assay for Eselectin Biomarker Activity (AID 2283091). Conditions: primary human HUVEC with PBMC; actives raise or lower the signal. A digest of the protocol: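 HUVEC co-cultured with PBMC, compound dosed then read at 24 h; E-selectin measured by ELISA. Activity fitted bidirectionally against DMSO as negative control and baseline.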

Read-out in assay [9]: Monokine induced gamma interferon (MIG), CXCL9 (gene 4283)
The experiment in a line: BSK_SAg_MIG: BioMAP Diversity Plus: SAg Assay for Monokine induced gamma interferon (MIG) Biomarker Activity (AID 2283092). The following applies: primary human HUVEC with PBMC; actives raise or lower the signal. A digest of the protocol: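 Values reflect bidirectional fitting of ELISA-measured MIG against DMSO vehicle, taken 24 h after dosing of a co-culture of human umbilical vein endothelial cells and peripheral blood mononuclear cells.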

Assay [10] in a line: BSK_SAg_PBMCCytotoxicity: PBMC Cytotoxicity Assessment in the BioMAP Diversity Plus: SAg Assay (AID 2283093).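 Also: PBMC viability measured as Alamar Blue reduction fluorescence at 546/580 nm; fitted both ways against DMSO so a hit may be loss or gain of signal.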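 As to AC50: PBMC superantigen activated with SEB plus TSST-1 one hour after compound addition.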 Conditions: primary human HUVEC with PBMC. A digest of the protocol:
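Human umbilical vein endothelial cells co-cultured with PBMC; PBMC (75,000/well) pre-treated with compound 1 h, then activated with SEB and TSST-1 (20 ng/mL final each) for 90 h. Alamar Blue added 6 h, fluorescence 546/580 nm; bidirectional fit versus DMSO.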

Read-out in assay [11]: Interleukin-8 (IL8), CXCL8 (gene 3576)
The experiment in a line: BSK_SAg_IL8: BioMAP Diversity Plus: SAg Assay for Interleukin-8 (IL8) Biomarker Activity (AID 2283094). The following applies: primary human HUVEC with PBMC; actives raise or lower the signal. A digest of the protocol:
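In this co-culture of human umbilical vein endothelium with peripheral blood mononuclear cells, IL-8 is assayed by ELISA at 24 h. DMSO serves as baseline for bidirectional curve fitting.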

The nature of assay [12]: BSK_SAg_Proliferation: Cell Proliferation Assessment in the BioMAP Diversity Plus: SAg Assay (AID 2283095).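 Also: relative cell number as total protein by SRB absorbance in sub-confluent culture.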 The following applies: primary human HUVEC with PBMC. A digest of the protocol: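 Readout is SRB-stained protein (560 nm) in a primary human HUVEC and PBMC co-culture; sub-confluent cultures are read at 96 h. Activity is fitted bidirectionally using DMSO as baseline.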

A short description of assay [13]: BSK_SAg_SRB: Viability Assessment in the BioMAP Diversity Plus: SAg Assay (AID 2283096).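 Also: cells read one day after compound addition; hits may be either gain or loss of signal compared with DMSO.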 Conditions: primary human HUVEC with PBMC. A digest of the protocol:
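Endothelial/PBMC primary human co-culture; compound 24 h; fix 10% TCA, stain 0.1% SRB, A560; protein content as cytotoxicity proxy; bidirectional curve fit, DMSO = baseline.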

Assay [14] concerns the target Cytochrome P450 2C19 (Homo sapiens) (UniProt P33261). As to the kind of experiment: NVS_ADME_hCYP2C19: NovaScreen (NVS) CYP450-related Enzyme Activity (ADME) Assay for human CYP2C19 (AID 2283113; active = hit-call score of the fitted dose curve at least 0.9, where 1 is the maximum;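 also: potency for inhibition seen as loss of fluorescent signal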). A digest of the protocol:
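Cell-free assay of recombinant human CYP2C19 expressed in insect cells, with a fluorogenic substrate; fluorescence intensity read 1 hour after dosing. Loss of signal relative to acetonitrile negative control indicates inhibition. Primary screen at 10 uM in duplicate, then concentration series.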

Assay [15] has as its target human CYP2D6, CYP2D6 (gene 1565) (UniProt P10635). As to the kind of experiment: NVS_ADME_hCYP2D6: NovaScreen (NVS) CYP450-related Enzyme Activity (ADME) Assay for human CYP2D6 (AID 2283107; active = hit-call score of the fitted dose curve at least 0.9, where 1 is the maximum). A digest of the protocol: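 Cell-free assay using recombinant enzyme expressed in insect cells, with fluorescence-intensity readout of enzyme activity 1 hour after chemical dosing. Loss of signal versus acetonitrile negative control indicates inhibition. Primary screen ran in duplicate at 10 uM; actives were retested in concentration series.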

The target in assay [16] is human CYP2C9, CYP2C9 (gene 1559) (UniProt P11712). As to the kind of experiment: NVS_ADME_hCYP2C9: NovaScreen (NVS) CYP450-related Enzyme Activity (ADME) Assay for human CYP2C9 (AID 2283108; active = hit-call score of the fitted dose curve at least 0.9, where 1 is the maximum). A digest of the protocol: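 Cell-free assay of recombinant human CYP2C9 produced in Sf9 cells, with enzyme activity read by fluorescence intensity 0.75 h after compound addition. Loss of signal versus an acetonitrile negative control indicates inhibition. Primary screen used 10 uM in duplicate; actives were retested in concentration series.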
Sequence of human CYP2C9, CYP2C9 (gene 1559) (P11712 whole entry, looked up): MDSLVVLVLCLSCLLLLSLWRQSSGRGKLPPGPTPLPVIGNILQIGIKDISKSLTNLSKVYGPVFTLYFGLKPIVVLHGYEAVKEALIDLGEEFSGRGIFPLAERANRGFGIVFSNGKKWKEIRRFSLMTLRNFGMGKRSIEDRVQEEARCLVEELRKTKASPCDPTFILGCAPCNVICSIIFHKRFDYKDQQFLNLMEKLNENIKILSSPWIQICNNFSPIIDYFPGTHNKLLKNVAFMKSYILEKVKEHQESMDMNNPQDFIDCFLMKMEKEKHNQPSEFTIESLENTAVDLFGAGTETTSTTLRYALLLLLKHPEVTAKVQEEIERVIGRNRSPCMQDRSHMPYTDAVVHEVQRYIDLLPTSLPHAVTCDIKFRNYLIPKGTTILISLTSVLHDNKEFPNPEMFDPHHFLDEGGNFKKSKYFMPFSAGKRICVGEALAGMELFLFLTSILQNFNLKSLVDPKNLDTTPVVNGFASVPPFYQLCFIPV

Sequence of E-selectin (Homo sapiens) (P16581 whole entry, looked up): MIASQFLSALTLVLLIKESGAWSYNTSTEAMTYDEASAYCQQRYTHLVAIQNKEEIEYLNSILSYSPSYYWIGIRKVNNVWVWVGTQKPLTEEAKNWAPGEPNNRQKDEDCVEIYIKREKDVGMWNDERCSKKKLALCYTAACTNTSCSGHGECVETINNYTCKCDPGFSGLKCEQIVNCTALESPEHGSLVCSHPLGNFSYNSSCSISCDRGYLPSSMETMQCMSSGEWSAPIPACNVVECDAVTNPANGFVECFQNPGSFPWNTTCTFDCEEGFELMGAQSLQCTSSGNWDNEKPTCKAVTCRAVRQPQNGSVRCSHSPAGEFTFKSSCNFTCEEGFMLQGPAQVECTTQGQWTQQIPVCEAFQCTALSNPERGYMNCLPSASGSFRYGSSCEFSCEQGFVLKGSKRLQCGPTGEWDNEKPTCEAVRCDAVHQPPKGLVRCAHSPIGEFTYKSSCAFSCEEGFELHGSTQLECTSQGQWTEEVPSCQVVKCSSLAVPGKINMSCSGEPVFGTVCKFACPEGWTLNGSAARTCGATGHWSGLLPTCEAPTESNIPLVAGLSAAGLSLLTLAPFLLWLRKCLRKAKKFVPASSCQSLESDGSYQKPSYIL
Sequence of Tumor necrosis factor (Homo sapiens) (P01375 whole entry, looked up): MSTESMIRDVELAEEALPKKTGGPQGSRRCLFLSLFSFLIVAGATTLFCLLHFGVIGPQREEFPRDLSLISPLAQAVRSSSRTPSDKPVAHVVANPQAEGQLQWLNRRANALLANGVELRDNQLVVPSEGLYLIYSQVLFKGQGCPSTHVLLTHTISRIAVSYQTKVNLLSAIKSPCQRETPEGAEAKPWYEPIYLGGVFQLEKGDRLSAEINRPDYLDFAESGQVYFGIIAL
Sequence of human CYP2D6, CYP2D6 (gene 1565) (P10635 whole entry, looked up): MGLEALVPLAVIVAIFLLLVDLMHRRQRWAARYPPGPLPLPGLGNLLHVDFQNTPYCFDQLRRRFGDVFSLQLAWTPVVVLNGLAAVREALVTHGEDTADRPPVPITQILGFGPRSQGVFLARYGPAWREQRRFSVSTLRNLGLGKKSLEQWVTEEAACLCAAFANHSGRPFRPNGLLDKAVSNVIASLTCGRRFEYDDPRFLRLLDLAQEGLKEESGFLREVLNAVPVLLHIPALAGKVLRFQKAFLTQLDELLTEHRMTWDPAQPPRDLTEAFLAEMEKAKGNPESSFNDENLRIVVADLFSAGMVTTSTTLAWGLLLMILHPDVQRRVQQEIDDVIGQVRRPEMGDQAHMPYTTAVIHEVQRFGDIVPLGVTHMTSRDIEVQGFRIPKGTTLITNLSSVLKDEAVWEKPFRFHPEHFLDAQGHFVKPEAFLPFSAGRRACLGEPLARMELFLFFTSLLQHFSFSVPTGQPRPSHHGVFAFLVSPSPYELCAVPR

By AC50 is commonly meant the concentration at which the activity in the assay is half-maximal. Turning to `C#C[C@]1(O)CC[C@H]2[C@@H]3CCc4cc(OC)ccc4[C@H]3CC[C@@]21C`, the AC50 in assay [1] was 0.0185 µM (active); in assay [5], 34.6 µM (active); with CD38, CD38 (gene 952), 27.1 µM (active); with CD69, CD69 (gene 969), 15.2 µM (active); in assay [10], 33.4 µM (active); in assay [12], 30.4 µM (active). In addition, the AC50 in assay [14] was 6.84 µM (active). In addition, the outcome in assay [2] was “inactive”; in assay [3] it was “inactive”; in assay [4], “inactive”; in assay [6], “inactive”; in the assay with CD40, CD40 (gene 958), “inactive”; in [7], “inactive”. In addition, the outcome in assay [8], in assay [9], in [11] and in assay [13] was inactive.
As for `Oc1ccc(Nc2ccccc2)cc1`, the result in assay [1], in assay [3], in assay [4], in assay [5], in [9] and in [11] was inactive. In addition, the outcome in assay [13] and in assay [15] was inactive. In addition, the AC50 in assay [2] was 0.668 µM (active); in [6], 20 µM (active); with CD40, CD40 (gene 958), 8.57 µM (active); with CD69, CD69 (gene 969) it was 14 µM (active); in assay [7] it was 20 µM (active); in assay [8] it was 25.1 µM (active). For the same compound, the AC50 in assay [10] was 3.57 µM (active); in [12] it was 3.84 µM (active); in assay [16], 0.451 µM (active); in assay [14] it was 2.86 µM (active).
For the compound `CCCCCCC(C)OC(=O)CCCCC(=O)OC(C)CCCCCC` (stereo not given), the outcome in [1] is “inactive”; in assay [2], “inactive”; in assay [3], “inactive”; in assay [4], “inactive”; in [6], “inactive”; with CD40, CD40 (gene 958), “inactive”. The outcome with CD69, CD69 (gene 969) is “inactive”; in assay [7], “inactive”; in assay [8], “inactive”; in assay [9], “inactive”; in [10] it was “inactive”; in assay [11], “inactive”. In addition, the result in [12] and in [13] was inactive. Besides, in assay [5], the AC50 is 25.3 µM (active).
